The values that follow come from PubChem BioAssay (NCATS).

Inconclusive results are not listed. Unmarked numbers belong to inactive results. Activity calls are given as the source filed them. Calls come from the whole dose curve; as a rule, active = well fitted cell-killing curve with a large enough effect; inconclusive = small, poorly fitted or top-dose-only effect; inactive = no such curve, though single readings can be large or run the other way.
Potency is the fitted concentration of half-maximal effect.

The experiment is described as follows: qHTS of pediatric cancer cell lines to identify multiple opportunities for drug repurposing: Confirmatory screen for Rh41 cells (AID 1347123).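 Note: 48 h compound exposure; nearly all actives have a fitted effect of over 60% in size.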 Particulars: Rh41 rhabdomyosarcoma cells, viability/cytotoxicity qHTS; series mostly up to 45.9 µM; activity change, negative = cytotoxic: at the top concentration. An excerpt:
Drug repurposing or repositioning has been offered as a strategy for drug development in oncology programs. This approach has special potential for childhood cancers and other rare or orphan diseases, where the expected return on new drug development has been a disincentive to pharmaceuticals.
In this project we exploit the poly-pharmacology of drugs to discover new indications via phenotypic screening of a panel of 19 well-characterized cell lines derived from solid tumors seen in children and adolescents. The goal is to identify approved drugs with previously unrecognized anticancer properties that has the potential to reveal new mechanisms and biological processes involved in carcinogenesis or drug resistance. We employed a titration-based paradigm (quantitative high-throughput screening or qHTS), where all compounds were tested at multiple concentrations for their effect on cell viability. Concentration-response curves (CRCs) were derived directly from the primary screen, and both potency and efficacy values were used to identify compounds with robust bioactivity profiles. We screened the NIH Chemical Genomics Center (NCGC) Pharmaceutical Collection (NPC) and Mechanism Interrogation Plate (MIPE) small molecule collections of approved and investigational compounds against these cell lines; and measured metabolically active cells after 48 hours of compound treatment as a proxy for cell viability.
Assay Submitter: Nathalia J. Martinez, National Center for Advancing Translational Sciences, National Institutes of Health, Rockville, MD, USA; email: natalia.martinez@nih.gov
[1] Shen, M et al. Quantitative high-throughput phenotypic screening of pediatric cancer cell lines identifies multiple opportunities for drug repurposing. Oncotarget 2017 Dec 19;9(4):4758-4772. PMID 29435139.
The cells were obtained from University of North Carolina (UNC), Pediatric Preclinical Testing Program (PPT), and Coriell Institute (CI).
qHTS cell viability assay:
Cells were assayed in growth media at a density of 500-1,000 cells/well. Five microliters of cells were dispensed into 1,536-well, white, solid-bottom, TC-treated plates (Greiner Bio One) using a multidrop dispenser and incubated at 37 degrees C, 5% CO2, under a humidified atmosphere for 5 hours. Twenty-three nanoliters of compounds and controls (neutral control DMSO or positive control bortezomib at final concentration of 2.3 µM) were subsequently transferred by Kalypsys pintool. For primary screens, the MIPE collection was tested at 11-point dilutions (final concentrations range from 0.78 nM to 46 µM) and the NPC collection at 8-point dilutions (final concentrations range from 0.59 nM to 46 µM). Compounds tested in follow-up screens were assayed at 11-point dilutions. Cells were incubated for 48 hours, followed by addition of 3 µL of CellTiter-Glo (Promega). After a 15 min incubation at room temperature, samples were analyzed for luminescence intensity using a ViewLux High-throughput CCD imager equipped with clear filters.
In the case of `NCCCC(N)(C(=O)O)C(F)F` (stereo not drawn), the “activity change, negative = cytotoxic” value is 5.73%.

As for `CN1CCN(CCCN2c3ccccc3Sc3ccc(C(F)(F)F)cc32)CC1`, the Potency is 14.7 µM (active).

Take `C[C@]1(c2nc3c(C(N)=O)cccc3[nH]2)CCCN1`: the “activity change, negative = cytotoxic” value was -0.829%.

Consider `Cn1cnc2c(F)c(Nc3ccc(Br)cc3Cl)c(C(=O)NOCCO)cc21`, for which the “activity change, negative = cytotoxic” value is -10.5%.

As to `COc1ccc(-c2oc3cc(OC)ccc3c2C(=O)c2ccc(C#N)cc2)cc1`, the “activity change, negative = cytotoxic” value was -23.2%.

`COc1ccc(-c2ccc3c(N4CCOC[C@H]4C)nc(N4CCOC[C@H]4C)nc3n2)cc1CO`: the Potency is 0.233 µM (active).

As to `COCC(=O)NCC=Cc1ccc2ncnc(Nc3ccc(Oc4ccc(C)nc4)c(C)c3)c2c1`, the Potency was 18.5 µM (active).

On to `O=C(c1cc(Cc2n[nH]c(=O)c3ccccc23)ccc1F)N1CCN(C(=O)C2CC2)CC1`, for which the Potency was 9.27 µM (active).

As to `CO[C@@H]1[C@H](N(C)C(=O)c2ccccc2)C[C@H]2O[C@]1(C)n1c3ccccc3c3c4c(c5c6ccccc6n2c5c31)C(=O)NC4`, the “activity change, negative = cytotoxic” value was 0%.

For `O=NN(CCCl)C(=O)NCCCl`, the “activity change, negative = cytotoxic” value was 0.818%.

Take `Nc1nc2c(ncn2COCCO)c(=O)[nH]1`: the “activity change, negative = cytotoxic” value was -1.66%.

In the case of `CCCS(=O)(=O)Nc1ccc(F)c(C(=O)c2c[nH]c3ncc(-c4ccc(Cl)cc4)cc23)c1F`, the Potency was 13.1 µM (active).

Take `CNCc1ccc(-c2[nH]c3cc(F)cc4c3c2CCNC4=O)cc1`: the Potency was 16.5 µM (active).

As for `Cc1oncc1C(=O)Nc1ccc(C(F)(F)F)cc1`, the “activity change, negative = cytotoxic” value is -1.58%.

On to `C#Cc1cccc(Nc2ncnc3cc(OCCOC)c(OCCOC)cc23)c1`, for which the Potency was 9.27 µM (active).

For the compound `Nc1nc2ccc(OC(F)(F)F)cc2s1`, the “activity change, negative = cytotoxic” value was -0.314%.

As for `CCC(C)n1ncn(-c2ccc(N3CCN(c4ccc(OC[C@H]5CO[C@](Cn6cncn6)(c6ccc(Cl)cc6Cl)O5)cc4)CC3)cc2)c1=O` (stereo partly drawn), the Potency is 11.7 µM (active).

Turning to `COc1cc2nccc(Oc3ccc(NC(=O)NC4CC4)c(Cl)c3)c2cc1C(N)=O`, the Potency is 5.85 µM (active).

With `CCN(CC)CCCC(C)Nc1ccnc2cc(Cl)ccc12` (stereo not drawn), the “activity change, negative = cytotoxic” value is -14%.

For the compound `COc1cccc2cc(-c3nc(C4CCC(C(=O)O)CC4)n4ncnc(N)c34)[nH]c12` (stereo not drawn), the Potency was 2.08 µM (active).

For the compound `Oc1cccc(-c2nc(N3CCOCC3)c3oc4ncccc4c3n2)c1`, the Potency is 0.522 µM (active).

As to `Cc1cn[nH]c1`, the “activity change, negative = cytotoxic” value was 12.7%.

As for `NC(=O)c1ccc(I)c([N+](=O)[O-])c1`, the Potency was 43.7 µM (active).

In the case of `NC(N)=NC(=O)c1nc(Cl)c(N)nc1N`, the “activity change, negative = cytotoxic” value is 1.78%.

Regarding `COc1ccc(-c2ccc3c(N4CCOCC4)nc(N4C[C@@H](C)O[C@@H](C)C4)nc3n2)cc1CO`, the Potency was 0.657 µM (active).

Take `Cc1c(C)c2c(c(C)c1O)CCC(C)(COc1ccc(CC3SC(=O)NC3=O)cc1)O2` (stereo not drawn): the “activity change, negative = cytotoxic” value was 19.1%.

Turning to `Nc1nc2[nH]cc(CCc3ccc(C(=O)N[C@@H](CCC(=O)O)C(=O)O)cc3)c2c(=O)[nH]1`, the “activity change, negative = cytotoxic” value is -8.35%.

On to `Cc1c(CN2CCN(C(=O)C(C)C)CC2)sc2c(N3CCOCC3)nc(-c3cnc(N)nc3)nc12`, for which the Potency was 0.414 µM (active).
